Experimental data taken from ChEMBL document CHEMBL2218924, “A broad activity screen in support of a chemogenomic map for kinase signalling research and drug discovery” (Biochem J, 2013).

How the values were obtained:
[1] = molecular target: T1, Ephrin type-B receptor 1 (Homo sapiens) (UniProt P54762); conditions: at 10 µM
T1 sequence (whole entry): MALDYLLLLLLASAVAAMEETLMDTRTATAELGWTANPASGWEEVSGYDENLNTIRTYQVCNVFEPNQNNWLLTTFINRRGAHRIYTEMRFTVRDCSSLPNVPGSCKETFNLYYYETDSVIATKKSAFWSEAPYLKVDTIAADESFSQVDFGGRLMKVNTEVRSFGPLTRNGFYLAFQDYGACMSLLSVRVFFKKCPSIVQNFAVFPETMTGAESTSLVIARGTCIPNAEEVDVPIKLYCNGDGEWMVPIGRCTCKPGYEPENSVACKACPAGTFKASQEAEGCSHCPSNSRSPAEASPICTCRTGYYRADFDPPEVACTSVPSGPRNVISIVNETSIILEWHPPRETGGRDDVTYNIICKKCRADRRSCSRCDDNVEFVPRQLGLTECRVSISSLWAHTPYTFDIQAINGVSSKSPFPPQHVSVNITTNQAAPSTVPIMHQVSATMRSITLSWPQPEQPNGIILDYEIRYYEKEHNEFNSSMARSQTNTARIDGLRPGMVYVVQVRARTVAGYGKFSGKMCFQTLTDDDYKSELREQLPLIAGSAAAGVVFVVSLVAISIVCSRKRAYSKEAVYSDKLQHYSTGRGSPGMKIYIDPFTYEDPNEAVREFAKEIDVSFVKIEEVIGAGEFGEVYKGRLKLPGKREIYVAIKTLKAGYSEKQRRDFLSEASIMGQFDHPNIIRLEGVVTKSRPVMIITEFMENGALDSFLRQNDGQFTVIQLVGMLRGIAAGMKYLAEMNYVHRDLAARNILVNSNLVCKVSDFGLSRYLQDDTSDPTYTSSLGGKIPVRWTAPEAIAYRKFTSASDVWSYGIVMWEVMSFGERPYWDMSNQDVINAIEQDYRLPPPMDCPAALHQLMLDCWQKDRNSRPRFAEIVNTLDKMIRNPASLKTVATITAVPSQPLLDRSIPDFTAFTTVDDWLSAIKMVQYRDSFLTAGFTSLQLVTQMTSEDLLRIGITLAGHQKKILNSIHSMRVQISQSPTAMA

[2] = molecular target: T2, Ephrin type-B receptor 2 (Homo sapiens) (UniProt P29323); conditions: at 1 µM
T2 sequence (whole entry): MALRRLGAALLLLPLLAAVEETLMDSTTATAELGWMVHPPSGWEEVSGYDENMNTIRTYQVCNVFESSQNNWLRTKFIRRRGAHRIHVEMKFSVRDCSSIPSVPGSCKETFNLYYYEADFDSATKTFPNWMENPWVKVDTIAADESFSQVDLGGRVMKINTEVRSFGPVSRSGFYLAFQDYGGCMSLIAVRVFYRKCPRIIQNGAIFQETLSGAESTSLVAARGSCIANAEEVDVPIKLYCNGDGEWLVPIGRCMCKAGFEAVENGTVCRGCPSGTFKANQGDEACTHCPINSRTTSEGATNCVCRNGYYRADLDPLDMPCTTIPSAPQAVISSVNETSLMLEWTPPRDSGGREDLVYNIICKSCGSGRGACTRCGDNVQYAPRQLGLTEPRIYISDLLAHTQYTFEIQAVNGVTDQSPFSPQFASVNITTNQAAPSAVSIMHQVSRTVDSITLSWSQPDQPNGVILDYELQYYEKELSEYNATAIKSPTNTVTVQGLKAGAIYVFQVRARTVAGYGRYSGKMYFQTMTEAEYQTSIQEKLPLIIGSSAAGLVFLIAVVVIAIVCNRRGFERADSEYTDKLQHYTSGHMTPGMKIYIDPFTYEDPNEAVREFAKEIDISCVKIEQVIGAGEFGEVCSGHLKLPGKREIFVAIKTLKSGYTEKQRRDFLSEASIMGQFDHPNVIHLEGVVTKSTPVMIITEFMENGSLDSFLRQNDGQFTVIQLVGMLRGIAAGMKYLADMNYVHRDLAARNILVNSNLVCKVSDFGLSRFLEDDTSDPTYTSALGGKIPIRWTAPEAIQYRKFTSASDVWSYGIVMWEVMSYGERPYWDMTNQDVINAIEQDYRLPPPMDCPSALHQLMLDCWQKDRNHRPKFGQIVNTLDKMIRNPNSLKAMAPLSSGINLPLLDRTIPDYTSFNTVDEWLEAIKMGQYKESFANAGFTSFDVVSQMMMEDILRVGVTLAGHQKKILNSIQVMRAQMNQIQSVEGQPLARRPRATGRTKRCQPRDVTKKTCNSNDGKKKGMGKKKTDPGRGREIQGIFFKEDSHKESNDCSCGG

[3] = molecular target: T2, Ephrin type-B receptor 2 (Homo sapiens); conditions: at 10 µM
[4] = molecular target: T3, Ephrin type-B receptor 3 (Homo sapiens) (UniProt P54753); conditions: at 1 µM
T3 sequence (whole entry): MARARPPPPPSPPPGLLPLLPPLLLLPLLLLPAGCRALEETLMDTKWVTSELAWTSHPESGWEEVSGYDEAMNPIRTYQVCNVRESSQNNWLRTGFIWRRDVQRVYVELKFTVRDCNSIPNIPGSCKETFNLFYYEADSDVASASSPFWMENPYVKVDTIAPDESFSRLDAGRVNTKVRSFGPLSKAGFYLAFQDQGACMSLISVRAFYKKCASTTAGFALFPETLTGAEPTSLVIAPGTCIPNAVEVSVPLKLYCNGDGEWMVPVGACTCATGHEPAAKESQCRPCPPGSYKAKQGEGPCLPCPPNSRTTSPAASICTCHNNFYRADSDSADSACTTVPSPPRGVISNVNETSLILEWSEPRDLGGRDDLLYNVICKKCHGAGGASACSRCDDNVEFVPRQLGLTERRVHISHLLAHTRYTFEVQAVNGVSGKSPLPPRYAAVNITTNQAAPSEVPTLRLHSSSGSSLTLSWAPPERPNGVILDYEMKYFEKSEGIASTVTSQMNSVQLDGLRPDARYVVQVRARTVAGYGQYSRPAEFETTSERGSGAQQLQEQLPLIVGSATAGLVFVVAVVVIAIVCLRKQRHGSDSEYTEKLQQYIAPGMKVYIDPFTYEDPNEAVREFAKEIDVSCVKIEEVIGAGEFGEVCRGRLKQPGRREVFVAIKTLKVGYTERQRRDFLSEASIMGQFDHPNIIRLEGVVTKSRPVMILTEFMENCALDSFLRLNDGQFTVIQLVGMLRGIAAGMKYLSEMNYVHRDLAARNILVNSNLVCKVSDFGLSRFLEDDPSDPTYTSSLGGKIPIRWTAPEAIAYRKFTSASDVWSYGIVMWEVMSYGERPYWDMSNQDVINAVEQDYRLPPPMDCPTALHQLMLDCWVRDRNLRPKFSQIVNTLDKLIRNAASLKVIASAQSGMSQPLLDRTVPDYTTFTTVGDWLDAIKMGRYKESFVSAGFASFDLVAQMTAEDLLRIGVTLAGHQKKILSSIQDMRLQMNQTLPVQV

[5] = molecular target: T3, Ephrin type-B receptor 3 (Homo sapiens); conditions: at 10 µM
[6] = molecular target: T4, Ephrin type-B receptor 4 (Homo sapiens) (UniProt P54760); conditions: at 1 µM
T4 sequence (whole entry): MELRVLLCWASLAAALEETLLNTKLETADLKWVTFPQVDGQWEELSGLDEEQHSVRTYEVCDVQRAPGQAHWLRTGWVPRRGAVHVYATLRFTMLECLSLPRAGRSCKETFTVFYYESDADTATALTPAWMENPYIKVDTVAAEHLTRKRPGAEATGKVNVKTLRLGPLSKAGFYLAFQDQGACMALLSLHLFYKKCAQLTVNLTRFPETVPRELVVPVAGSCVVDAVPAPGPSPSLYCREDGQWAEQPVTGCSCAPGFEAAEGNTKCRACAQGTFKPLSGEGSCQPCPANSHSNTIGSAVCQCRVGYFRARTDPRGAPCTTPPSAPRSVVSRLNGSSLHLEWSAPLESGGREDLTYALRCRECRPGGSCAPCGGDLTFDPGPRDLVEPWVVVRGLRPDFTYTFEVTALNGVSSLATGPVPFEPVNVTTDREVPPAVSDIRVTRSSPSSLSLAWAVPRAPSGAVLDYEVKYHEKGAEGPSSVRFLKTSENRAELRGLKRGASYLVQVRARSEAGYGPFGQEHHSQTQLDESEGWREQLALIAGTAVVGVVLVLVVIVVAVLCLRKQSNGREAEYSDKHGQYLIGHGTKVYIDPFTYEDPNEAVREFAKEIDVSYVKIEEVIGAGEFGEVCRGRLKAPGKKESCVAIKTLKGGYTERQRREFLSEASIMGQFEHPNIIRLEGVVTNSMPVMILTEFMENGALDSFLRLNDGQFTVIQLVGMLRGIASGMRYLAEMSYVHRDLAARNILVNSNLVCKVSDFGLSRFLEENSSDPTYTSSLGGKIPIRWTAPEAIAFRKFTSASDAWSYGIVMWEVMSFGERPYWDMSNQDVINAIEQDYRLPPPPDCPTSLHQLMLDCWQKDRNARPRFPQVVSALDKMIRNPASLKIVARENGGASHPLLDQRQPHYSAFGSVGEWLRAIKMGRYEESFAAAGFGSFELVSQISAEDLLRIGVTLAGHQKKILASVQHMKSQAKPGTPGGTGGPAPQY

[7] = molecular target: T4, Ephrin type-B receptor 4 (Homo sapiens); conditions: at 10 µM
[8] = molecular target: Receptor tyrosine-protein kinase erbB-4 (Homo sapiens) (UniProt Q15303); conditions: at 1 µM
Receptor tyrosine-protein kinase erbB-4 (Homo sapiens), sequence (Q15303 whole entry): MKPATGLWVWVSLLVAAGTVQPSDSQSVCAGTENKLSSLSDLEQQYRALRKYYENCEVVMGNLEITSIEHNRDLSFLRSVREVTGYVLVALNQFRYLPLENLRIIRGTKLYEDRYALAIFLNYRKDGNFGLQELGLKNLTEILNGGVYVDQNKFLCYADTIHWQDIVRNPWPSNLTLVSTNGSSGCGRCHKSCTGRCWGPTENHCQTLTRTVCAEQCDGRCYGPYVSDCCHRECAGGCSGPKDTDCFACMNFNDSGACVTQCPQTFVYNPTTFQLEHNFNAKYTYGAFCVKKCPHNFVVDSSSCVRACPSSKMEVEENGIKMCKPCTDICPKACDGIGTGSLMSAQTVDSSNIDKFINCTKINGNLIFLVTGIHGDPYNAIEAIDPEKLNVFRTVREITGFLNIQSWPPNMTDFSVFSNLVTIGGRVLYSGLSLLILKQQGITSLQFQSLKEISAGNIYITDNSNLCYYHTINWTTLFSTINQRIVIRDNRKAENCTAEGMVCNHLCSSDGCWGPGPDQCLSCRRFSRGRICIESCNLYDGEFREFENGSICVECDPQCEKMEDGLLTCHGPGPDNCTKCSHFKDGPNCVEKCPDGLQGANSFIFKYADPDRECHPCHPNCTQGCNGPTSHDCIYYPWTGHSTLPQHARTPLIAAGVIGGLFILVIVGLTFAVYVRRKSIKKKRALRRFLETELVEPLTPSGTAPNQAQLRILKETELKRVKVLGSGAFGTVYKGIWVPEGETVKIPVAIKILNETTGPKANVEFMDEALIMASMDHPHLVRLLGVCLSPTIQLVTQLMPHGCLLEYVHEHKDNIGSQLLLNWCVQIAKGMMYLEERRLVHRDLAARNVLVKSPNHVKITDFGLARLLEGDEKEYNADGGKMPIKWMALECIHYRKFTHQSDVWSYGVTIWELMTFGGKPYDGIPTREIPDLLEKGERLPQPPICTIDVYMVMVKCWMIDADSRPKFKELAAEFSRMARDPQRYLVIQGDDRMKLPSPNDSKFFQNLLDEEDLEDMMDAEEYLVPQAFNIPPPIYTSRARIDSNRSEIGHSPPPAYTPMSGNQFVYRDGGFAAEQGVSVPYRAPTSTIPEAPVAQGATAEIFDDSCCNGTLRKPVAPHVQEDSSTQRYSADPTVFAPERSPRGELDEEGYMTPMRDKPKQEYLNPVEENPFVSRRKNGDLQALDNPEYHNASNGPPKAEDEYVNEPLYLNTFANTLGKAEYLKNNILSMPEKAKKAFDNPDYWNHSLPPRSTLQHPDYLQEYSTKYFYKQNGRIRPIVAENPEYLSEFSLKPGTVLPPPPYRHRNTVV

[9] = molecular target: Receptor tyrosine-protein kinase erbB-4 (Homo sapiens) (UniProt Q15303); conditions: at 10 µM
[10] = molecular target: Focal adhesion kinase 1 (Homo sapiens) (UniProt Q05397); conditions: at 1 µM
Focal adhesion kinase 1 (Homo sapiens), sequence (Q05397 2-1052 limits assumed): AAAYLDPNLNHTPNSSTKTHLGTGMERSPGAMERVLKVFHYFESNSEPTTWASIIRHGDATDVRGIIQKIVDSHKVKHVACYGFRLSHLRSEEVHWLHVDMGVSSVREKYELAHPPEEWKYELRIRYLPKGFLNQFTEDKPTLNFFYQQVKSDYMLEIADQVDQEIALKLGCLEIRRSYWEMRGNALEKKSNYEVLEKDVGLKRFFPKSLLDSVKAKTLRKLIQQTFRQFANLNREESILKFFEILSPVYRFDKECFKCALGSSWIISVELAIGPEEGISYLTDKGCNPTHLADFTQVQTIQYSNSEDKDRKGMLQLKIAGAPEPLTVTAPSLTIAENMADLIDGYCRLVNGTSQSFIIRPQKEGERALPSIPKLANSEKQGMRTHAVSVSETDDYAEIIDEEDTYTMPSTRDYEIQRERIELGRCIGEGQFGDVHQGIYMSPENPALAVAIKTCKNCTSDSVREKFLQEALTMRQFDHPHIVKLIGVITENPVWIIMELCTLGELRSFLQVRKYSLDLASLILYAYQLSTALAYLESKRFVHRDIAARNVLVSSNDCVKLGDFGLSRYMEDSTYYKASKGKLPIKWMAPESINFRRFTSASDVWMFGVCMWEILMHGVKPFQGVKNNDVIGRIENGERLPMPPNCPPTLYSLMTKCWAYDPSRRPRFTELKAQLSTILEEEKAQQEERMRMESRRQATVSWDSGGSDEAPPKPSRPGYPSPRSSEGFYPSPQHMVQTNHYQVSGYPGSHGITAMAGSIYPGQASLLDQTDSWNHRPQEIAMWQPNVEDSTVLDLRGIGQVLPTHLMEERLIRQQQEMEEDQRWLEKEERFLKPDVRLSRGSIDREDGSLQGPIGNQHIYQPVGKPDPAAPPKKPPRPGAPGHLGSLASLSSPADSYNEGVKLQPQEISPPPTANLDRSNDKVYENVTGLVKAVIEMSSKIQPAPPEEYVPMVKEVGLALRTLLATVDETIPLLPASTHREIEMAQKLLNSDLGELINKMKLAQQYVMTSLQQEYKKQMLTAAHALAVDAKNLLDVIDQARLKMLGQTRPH

`O=c1cc(-c2cccc3c2Sc2ccccc2S3)oc(N2CCOCC2)c1` showed a residual activity [1] of 92%, a residual activity [2] of 112% and a residual activity [3] of 126%. The residual activity [4] was 119% (inactive), the residual activity [5] was 121% and the residual activity [6] was 113%. For the same compound, the residual activity [7] was 118%, the residual activity [8] was 105% and the residual activity [9] was 92%. It also gave a residual activity [10] of 109%.
